# Data from paper PMC4336329 (PLoS ONE, 2015).
# The campaign covered roughly 310,000 compounds. About 14,000 (4.5%) showed an effect of 50% or more. The effect is printed as a negative number. For the sample, strong results were picked, then their nearest neighbours and some compounds at random.
# Molecular target: human ether-à-go-go-related gene (hERG) potassium channel (human, UniProt Q12809)
# Assay: primary screen, population patch clamp on CHO cells stably expressing hERG; higher = less effect of the substance
# 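Further: peak tail current of the secondary pulse compared with the same well before compound.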
# Chain of human ether-à-go-go-related gene (hERG) potassium channel (Q12809 whole entry, looked up): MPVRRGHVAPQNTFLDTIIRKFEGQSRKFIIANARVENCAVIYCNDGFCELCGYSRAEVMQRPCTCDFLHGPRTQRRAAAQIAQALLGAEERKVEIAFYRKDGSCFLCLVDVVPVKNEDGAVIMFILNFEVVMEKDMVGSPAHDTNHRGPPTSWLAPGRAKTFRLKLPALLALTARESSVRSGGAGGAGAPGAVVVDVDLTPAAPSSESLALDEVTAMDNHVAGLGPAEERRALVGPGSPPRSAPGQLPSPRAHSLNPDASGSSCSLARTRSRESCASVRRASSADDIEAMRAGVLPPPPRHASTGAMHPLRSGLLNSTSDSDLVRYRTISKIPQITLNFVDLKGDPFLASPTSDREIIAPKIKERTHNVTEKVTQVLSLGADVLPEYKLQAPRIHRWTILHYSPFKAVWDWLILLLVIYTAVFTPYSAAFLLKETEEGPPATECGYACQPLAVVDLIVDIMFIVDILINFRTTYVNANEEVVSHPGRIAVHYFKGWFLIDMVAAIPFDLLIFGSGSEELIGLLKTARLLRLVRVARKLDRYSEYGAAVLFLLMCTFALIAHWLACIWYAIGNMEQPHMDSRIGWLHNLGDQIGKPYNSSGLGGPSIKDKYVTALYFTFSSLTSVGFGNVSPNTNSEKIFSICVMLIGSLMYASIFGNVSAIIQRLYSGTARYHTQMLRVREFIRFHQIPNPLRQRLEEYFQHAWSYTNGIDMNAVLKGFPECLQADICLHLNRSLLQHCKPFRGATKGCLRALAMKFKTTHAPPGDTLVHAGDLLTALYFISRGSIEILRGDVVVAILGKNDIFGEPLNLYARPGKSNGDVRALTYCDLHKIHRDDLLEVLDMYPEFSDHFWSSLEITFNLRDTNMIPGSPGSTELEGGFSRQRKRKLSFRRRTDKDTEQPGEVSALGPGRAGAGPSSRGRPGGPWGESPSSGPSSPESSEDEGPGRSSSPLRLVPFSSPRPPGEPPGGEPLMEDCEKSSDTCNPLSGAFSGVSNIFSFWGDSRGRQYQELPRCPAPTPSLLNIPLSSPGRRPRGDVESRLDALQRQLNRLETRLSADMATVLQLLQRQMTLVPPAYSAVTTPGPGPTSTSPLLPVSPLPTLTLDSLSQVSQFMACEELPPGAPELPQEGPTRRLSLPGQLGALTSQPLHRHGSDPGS
row,Compound,"hERG current change (%, negative = inhibition) at 10uM [%]"
1,CCC(c1nnnn1Cc1ccccc1)N1CCN(C(=O)c2ccco2)CC1 (stereo not drawn),-36.3
2,Cc1cc(SCC(=O)NN)c2cc(Br)ccc2n1,-1.57
3,COc1ccc(C(=O)Nc2ccnn2C2CCN(CC3CC=CCC3)CC2)cc1 (stereo not drawn),-37.4
4,Cc1nc2ncnn2c(N2CCN(C(c3ccccc3)c3ccccc3)CC2)c1C,-47.7
5,CCCc1nc2c(C)cc(C)cc2c(N)c1CC,-59.2
6,O=C1COc2ccc(S(=O)(=O)CCC(=O)N3CCN(c4cccc(C(F)(F)F)c4)CC3)cc2N1,-46.3
7,CCN(CC(=O)Nc1c(F)cccc1F)C(=O)COc1ccc2c(c1)CCC2,-2.81
8,Cc1cccc(NC(=O)c2cc([N+](=O)[O-])ccc2NCC2CCCO2)n1 (stereo not drawn),-80.9
9,O=C(CSc1nc2nccnc2c(=O)n1Cc1cccs1)Nc1ccccc1,-74.9
10,c1ccc(NCc2cccnc2)cc1,12.1
11,CCCCN(CC)C(=S)Nc1ccc2nc3n(c(=O)c2c1)CCCCC3,-59
12,COC(=O)C1=C(C(=O)OC)[C@@H]2N(Cc3ccccc3)c3ccccc3[C@@]23C[C@@H](CO)N(C(=O)NC2CCCC2)C3=N1,-9.18
13,CC1CCC2(CC1)NC(=O)N(CC(=O)Nc1ccc3[nH]c(=O)[nH]c3c1)C2=O (stereo not drawn),0.0265
14,O=C(COC(=O)CNS(=O)(=O)c1ccc(F)c(F)c1F)Nc1ccc(OC(F)F)cc1,-65.2
15,CCOC(=O)c1nn(-c2ccc(C)cc2)cc1C(=O)c1ccccc1,-9.04
16,Cc1cc(C(C)(C)CC(C)(C)C)ccc1OCCOCC[N+](C)(C)Cc1ccccc1.[Cl-],-80.9
17,CCn1cc(C(=O)NCCCN2CCC(C)CC2)c(=O)c2cc(S(=O)(=O)N3CCOCC3)ccc21,-17.1
18,CCN1CCN(CCC(=O)Nc2ccc(C)cc2)CC1.Cl,-8.34
19,CCOc1ccc(C(=O)N2CCC3(CC2)NCCc2[nH]cnc23)cc1OCC,22.6
20,Cc1ccc(C)c(COc2coc(CN3CCN(C(=O)c4ccco4)CC3)cc2=O)c1,-100
21,O=C(NCc1nc(-c2ccc(C(F)(F)F)cc2)no1)c1cccs1,5.51
22,Cc1ccc(S(=O)(=O)CC(=O)N2CCCC2)cc1,-0.506
23,CCCCN(CCCC)c1ccc(C(=O)c2ccccc2C(=O)O)c(O)c1,-75.2

row,Compound,"hERG current change (%, negative = inhibition) at 10uM [%]"
1,CSc1ccc(CN(C)C(C)C(=O)Nc2ccc(F)c(F)c2F)cc1 (stereo not drawn),15.3
2,COc1ccccc1NC(=O)CN1CCN(CC(=O)Nc2cc(NC(C)=O)ccc2OC)CC1,-50.3
3,COc1ccc(NC(=S)NC(=O)/C=C/c2ccco2)cc1,-4.31
4,O=c1[nH]n2c(C(F)(F)F)cc(C3CC3)nc2c1N=Nc1ccccc1,12.2
5,COc1ccc(NC(=O)CN(C)CC(=O)Nc2sc3c(c2C#N)CCC3)cc1,0.0459
6,O=[N+]([O-])c1cc(Cl)c(O)c(-[n+]2c(-c3ccccc3)cc(-c3ccccc3)cc2-c2ccccc2)c1.[O-][Cl+3]([O-])([O-])[O-],-38.7
7,COc1cc(C2NC(=O)NC(C)=C2C(=O)OCC2CCCO2)cc(OC)c1OC (stereo not drawn),18.8
8,CCNc1nc(NCC)nc(OCC(=O)O)n1,7.6
9,CCn1c(=S)sc2c(=O)n(CC(=O)NCCCc3ccccc3)c(C)nc21,18.8
10,CSc1ccc(CN2CCN(C(=O)CC(C)C)CC2)cc1,9.42
11,COc1ccc(CN(C)C(=O)Cc2ccc(OC)c(S(=O)(=O)N3CCOCC3)c2)cc1,-20.4
12,COc1ccc(C(=O)NCC(=O)OCc2ccc(F)cc2Cl)cc1OC,-1.96
13,COc1ccc(C2CC(=O)C(C=NCCN3CCN(C(=S)Nc4ccccc4)CC3)=C(O)C2)cc1 (stereo not drawn),-32.8
14,Cc1ccc(Cl)c(OCCN2CCc3ccccc3C2)c1.Cl,-9.17
15,CCC1CCCCN1CCCNC(=O)C1CCN(c2nnc(-n3cccc3)s2)CC1 (stereo not drawn),-18.7
16,CC(=O)C1CCN(Cc2ccccc2)CC1,20.5
17,CCC(c1nnc(SCC(=O)NCCc2ccc(Cl)cc2Cl)o1)N(C)C (stereo not drawn),-19.9
18,CN1CCN(c2nc3c(c(=O)n(C)c(=O)n3C)n2Cc2ccccc2F)CC1,-4.91
19,O=C(CCCc1nc2ccccc2s1)N1CCN(S(=O)(=O)c2cccs2)CC1,-11.9
20,Cc1ccc(S(=O)(=O)N2CCN(C(=O)Cc3ccccc3)CC2)cc1,-26.1
21,CCOC(=O)C1CCCN(C(=O)CCC(=O)Nc2ccc3nc(N4CCOCC4)cc(C)c3c2)C1 (stereo not drawn),-23.7
22,CCCCOC(=O)Cn1c(=O)oc2ccc(C)cc21,5.97
23,COc1ccc(CC(=O)Nc2cc(S(=O)(=O)N3CCCCC3)ccc2N2CCN(C)CC2)cc1,-54

row,Compound,"hERG current change (%, negative = inhibition) at 10uM [%]"
1,CCN(CC)CCn1c2ccccc2c2cnc(N=CN(C)C)c(C#N)c21,-31.8
2,CCOc1cc(/C=C/C(=O)N(CC)CC(=O)NCc2cccs2)cc(Cl)c1OC,-27.7
3,O=C(CN1CCN(S(=O)(=O)N2CCCCC2)CC1)Nc1ccc(Br)cc1,-78.2
4,O=C(COC(=O)CCSc1ccccc1Cl)NCc1ccco1,6.44
5,OC(CNCc1ccccc1Cl)COc1ccc(F)cc1 (stereo not drawn),-21.3
6,CCCCCn1c(=O)c(C(=O)c2ccccc2)nc2ccccc21,-77.6
7,CCOC(=O)C1(CCCc2ccccc2)CCN(C(=O)c2cc(C)nn2CC)CC1,-57.8
8,O=C(CCCNC(=O)/C(=C/c1ccccc1F)NC(=O)c1ccccc1)OCc1ccccc1,-5.02
9,Cc1ccc(S(=O)(=O)n2nc(OC(=O)c3ccccc3F)cc2N)cc1,9.49
10,COc1ccc(CCNC(=O)C2CCN(S(=O)(=O)c3cccc4cccnc34)CC2)cc1OC,12.1
11,COc1ccc2[nH]c(C)c(C(=O)CN3CCN(C/C=C/c4ccccc4)CC3)c2c1,-25.8
12,Cc1cc(NC(=O)Nc2ccc(Cl)c(Cl)c2)n(-c2ccccc2)n1,13.9
13,Cc1ccc(S(=O)(=O)NCCC(=O)NC2CCCCC2C)cc1 (stereo not drawn),3.4
14,O=C(NC(=O)N1CCN(c2ccc([N+](=O)[O-])cn2)CC1)c1ccccc1F,-24.5
15,CC(C)[C@H](NC(=O)NC1CCCc2ccccc21)C(=O)O (stereo partly drawn),-68.2
16,COc1ccc(C(=O)C2CCCN(C3CSCCSC3)C2)c(C)c1 (stereo not drawn),-13
17,O=C(NC1CCCN(Cc2ccc(Cl)cc2)C1)c1cccc(F)c1 (stereo not drawn),-61.3
18,Cc1ccccc1C1N(c2nccs2)C(=O)C2CCCN21 (stereo not drawn),-62.5
19,NC(=O)C(c1ccccc1)c1ccc(C(=O)c2ccccc2)cc1 (stereo not drawn),3.08
20,CCCCNC(=O)C1CCN(Cc2ccc(OCc3ccccc3)c(OC)c2)CC1.O=C(O)C(=O)O,-67.2
21,CCN(Cc1ccccc1)C(=O)c1cccc(S(=O)(=O)N2CCN(Cc3ccccc3)CC2)c1,-19.6
22,COc1ccccc1-c1nn(Cc2ccccc2)cc1C(=O)NCC(c1ccco1)N1CCCC1 (stereo not drawn),-64
23,CCCN1CCN(CCCNC(=S)Nc2ccc(OC)cc2)CC1,-22.8

row,Compound,"hERG current change (%, negative = inhibition) at 10uM [%]"
1,CCOc1ccc(S(=O)(=O)NCCc2cn3ccccc3n2)cc1,-11
2,CN(C(=O)CSc1nc(-c2ccccc2)cs1)C1CCS(=O)(=O)C1 (stereo not drawn),-19.6
3,C(=N\N(c1ccccc1)c1ccccc1)/c1ccc2c(c1)OCO2,4.28
4,COC(=O)c1c(C)[nH]c(C(=O)OC(C)C(=O)N(C)C2CCCCC2)c1C (stereo not drawn),-2.13
5,COc1ccc2c(c1OC)C(=O)N(c1ncn[nH]1)C2,13.5
6,CCC(=O)Nc1cccc(NC(=O)CSc2nc3c(c(=O)n(C)c(=O)n3C)n2C)c1,18
7,CN(C(=O)c1ccccc1C(=O)OCC(=O)Nc1ccc(S(N)(=O)=O)cc1)c1ccccc1,-5.32
8,COc1cc2ccccc2cc1C(=O)OCC(=O)N(C)c1c(N)n(Cc2ccccc2)c(=O)[nH]c1=O,3.29
9,COc1ccc(/C=N/NC(=O)C(C)n2nnc3ccccc32)cc1OC (stereo not drawn),2.4
10,OC(CN1CCN(c2ccccc2F)CC1)c1ccc(F)cc1 (stereo not drawn),-19.3
11,N#Cc1cccc(S(=O)(=O)N2CCN(c3ccnc4cc(Cl)ccc34)CC2)c1,-70.7
12,COc1ccccc1NC(=O)C1=C(C)Nc2nc(CCCO)nn2C1c1ccc2c(c1)OCO2 (stereo not drawn),7.42
13,COc1ccc2c(c1)c(C(C)=O)c(C)n2CCc1ccc(OC)c(OC)c1,-6.52
14,O=C(Nc1cccc(-c2nnn(CC(=O)N3CCc4ccccc4C3)n2)c1)C1CCC1,2.59
15,COc1ccc(C(C(=O)NCCC(C)C)N(CCO)C(=O)c2snc(C(N)=O)c2N)cc1 (stereo not drawn),-1.26
16,CC1=NN(C(=O)c2ccc(Cn3nc(C)c([N+](=O)[O-])c3C)cc2)C(O)(C(F)(F)F)C1 (stereo not drawn),-28.8
17,O=C(Nc1cccn(Cc2ccc(F)cc2)c1=O)NC1CCCCC1,-36.2
18,O=c1[nH]c(=O)n(CCc2ccc(F)cc2)c(O)c1C=NCCCn1ccnc1,-3.22
19,COc1ccc(C(=O)N2CCN(c3nc4cc(C)ccc4cc3C#N)CC2)c(OC)c1,-22.8
20,Cc1ccc(C(=O)CNc2ccccc2)cc1,16.2
21,CCN(CC)c1ccc2cc(C(=O)NCc3ccc(F)cc3)c(=N)oc2c1,-23.4
